Laboratory results published in the antibiotic and cytotoxicity screens of Wong et al. (2023).
Among all 39,000 compounds or so, about 3,300 (8.5%) were called active. This is one part of a sample in which actives are shown more often than they occur.

test system: HepG2; assay: cytotoxicity call (relative viability < 0.9); conditions: 10 µM

| SMILES | cytotoxicity call |
| --- | --- |
| COc1ccc(S(=O)(=O)N(C)C[C@H]2OCCCC[C@@H](C)Oc3ccc(NC(=O)C4CCCCC4)cc3C(=O)N([C@@H](C)CO)C[C@H]2C)cc1 | inactive |
| COc1cccc(S(=O)(=O)N2C[C@H](O)COC[C@@H]3O[C@H](CC(=O)N4CCN(C)CC4)CC[C@H]32)c1 | inactive |
| CC(C)NC(=O)N(C)C[C@H]1Oc2ccc(NC(=O)CCN3CCOCC3)cc2CC(=O)N([C@@H](C)CO)C[C@H]1C | inactive |
| Cc1ccc(S(=O)(=O)Nc2ccc3c(c2)C(=O)N([C@H](C)CO)C[C@@H](C)[C@@H](CN(C)S(=O)(=O)c2ccc(C)cc2)OCCCC[C@@H](C)O3)cc1 | inactive |
| O=C(C[C@H]1C[C@H]2c3cc(NC(=O)Nc4ccc(C(F)(F)F)cc4)ccc3O[C@H]2[C@@H](CO)O1)NCCc1ccccc1 | inactive |
| C[C@@H]1CN([C@@H](C)CO)C(=O)c2cc(C#CC3CC3)cnc2O[C@@H]1CN(C)S(=O)(=O)c1cccc(F)c1 | inactive |
| C[C@H]1CCCCO[C@H](CN(C)C)[C@@H](C)CN([C@@H](C)CO)C(=O)c2cc(NC(=O)Nc3cccc4ccccc34)ccc2O1 | inactive |
| COc1ccc(S(=O)(=O)Nc2ccc3c(c2)C(=O)N([C@H](C)CO)C[C@@H](C)[C@H](CN(C)C(=O)Nc2ccc(F)cc2)OCCCC[C@@H](C)O3)cc1 | inactive |
| COc1ccc(CCNC(=O)[C@@]2(Cc3ccccc3I)c3ccccc3C(=O)N(Cc3ccccc3OC)[C@H]2c2ccc(CO)cc2)cc1 | inactive |
| C[C@H](CO)N1C[C@H](C)[C@@H](CN(C)C(=O)Nc2ccccc2C(F)(F)F)OCc2ccccc2-c2ccccc2C1=O | inactive |
| Cc1ccc(S(=O)(=O)N(C)C[C@@H]2Oc3ccc(NC(=O)C4CC4)cc3C(=O)N([C@H](C)CO)C[C@@H]2C)cc1 | inactive |
| C[C@H](CO)N1C[C@H](C)[C@H](CN(C)S(=O)(=O)c2ccc(Cl)cc2)OCCCC[C@H](C)Oc2ccc(NS(=O)(=O)c3ccc(Cl)cc3)cc2C1=O | active |
| COc1ccc2c(c1)OCC(Cc1ccc(OC)c(OC)c1)C2=O (stereo not given) | active |
| C[C@H](CO)N1C[C@H](C)[C@H](CN(C)S(=O)(=O)c2cn(C)cn2)Oc2ccc(N(C)C)cc2CC1=O | inactive |
| C[C@@H]1CCCCO[C@H](CN(C)CC2CC2)[C@H](C)CN([C@@H](C)CO)C(=O)c2cc(NC(=O)Nc3ccc(C(F)(F)F)cc3)ccc2O1 | active |
| Nc1ccc2c(c1)nc(CO)n2CCO | inactive |
| C[C@@H]1CCCCO[C@H](CN(C)S(=O)(=O)c2cccs2)[C@H](C)CN([C@@H](C)CO)C(=O)c2cc(NC(=O)CCC(F)(F)F)ccc2O1 | inactive |
| COc1ccc(NC(=O)N(C)C[C@H]2OCCCC[C@@H](C)Oc3ccc(NS(=O)(=O)c4cccs4)cc3C(=O)N([C@H](C)CO)C[C@@H]2C)cc1 | inactive |
| COc1ccc(NC(=O)Nc2ccc3c(c2)C(=O)N([C@H](C)CO)C[C@H](C)[C@@H](CN(C)S(C)(=O)=O)O3)cc1 | inactive |
| O=C(C[C@@H]1CC[C@H]2[C@@H](COC[C@@H](O)CN2C(=O)c2ccncc2)O1)NC1CCC1 | inactive |

| SMILES | cytotoxicity call |
| --- | --- |
| CC(C)c1ccccc1OC[C@@H](O)CN | inactive |
| Cc1noc(C)c1S(=O)(=O)Nc1cccc2c1O[C@@H](CN(C)S(=O)(=O)c1ccc(Cl)cc1)[C@@H](C)CN([C@@H](C)CO)C2=O | inactive |
| Cc1ccc(S(=O)(=O)N(C)C[C@H]2OCCCC[C@H](C)Oc3ccc(NS(C)(=O)=O)cc3C(=O)N([C@H](C)CO)C[C@H]2C)cc1 | inactive |
| C[C@H](O)C#Cc1ccc2c(c1)O[C@@H](CN(C)C(=O)c1ccncc1)[C@H](C)CN([C@@H](C)CO)S2(=O)=O | inactive |
| C[C@H](CO)N1C[C@H](C)[C@H](CN(C)S(=O)(=O)c2ccccc2)OCCCC[C@H](C)Oc2ccc(NC(=O)Nc3ccc(F)cc3)cc2C1=O | inactive |
| C[C@H]1CN([C@@H](C)CO)C(=O)Cc2cc(NC(=O)Nc3ccc4c(c3)OCO4)ccc2O[C@H]1CN(C)C(=O)Nc1ccc(C(F)(F)F)cc1 | active |
| CC(C)(C)[S@](=O)N1Cc2cc(C(=O)N[C@@H]3CCN(Cc4ccccc4)C3)nc(-c3cccc(-c4ccncc4)c3)c2[C@@H]1CCO | inactive |
| O=C(c1ccccc1)N1Cc2ccccc2[C@H]2OC(c3ccc(OCCCO)cc3)=N[C@@]2(Cc2ccccc2)C1=O | inactive |
| CN1CCN(C2=Nc3cc(Cl)ccc3Nc3ccccc32)CC1 | inactive |
| Cc1noc(C)c1S(=O)(=O)Nc1ccc2c(c1)C(=O)N([C@H](C)CO)C[C@@H](C)[C@H](CN(C)Cc1ccc(C(F)(F)F)cc1)OCCCC[C@H](C)O2 | active |
| C[C@H]1CN([C@@H](C)CO)C(=O)c2cc(NC(=O)Nc3cccc4ccccc34)ccc2O[C@@H]1CN(C)CC1CCCCC1 | inactive |
| Nn1c(CO)nc2ccccc21 | inactive |
| C[C@H](CO)N1C[C@H](C)[C@H](CN(C)S(=O)(=O)c2ccc(Cl)cc2)Oc2ccc(NC(=O)Nc3cccc4ccccc34)cc2CC1=O | active |
| CO[C@H]1CN(C)C(=O)c2cc(NS(C)(=O)=O)ccc2OC[C@H](C)N(C(=O)C2CCCCC2)C[C@H]1C | inactive |
| C[C@@H]1CN([C@@H](C)CO)C(=O)c2cc(NC(=O)Nc3ccc(C(F)(F)F)cc3)ccc2O[C@H]1CN(C)S(=O)(=O)c1ccc(Cl)cc1 | active |
| Nc1ncnc2c1ncn2[C@@H]1O[C@H](CO)[C@@H](O)[C@H]1O | inactive |
| C[C@H]1CN([C@@H](C)CO)C(=O)c2c(c3ccccc3n2C)-c2ccccc2CO[C@@H]1CN(C)Cc1cccc(O)c1 | inactive |
| CC(C)(C)S(=O)N1Cc2cc(C(=O)NCc3ccc4c(c3)OCO4)nc(-c3cccc(-c4cccc(F)c4)c3)c2[C@@H]1CCO (stereo not given in full) | active |
| COCCCCC(=NOCCN)c1ccc(C(F)(F)F)cc1.O=C(O)C=CC(=O)O | active |
| COCC#Cc1cnc2c(c1)C(=O)N([C@@H](C)CO)C[C@@H](C)[C@H](CN(C)C(=O)Nc1cc(F)ccc1F)O2 | inactive |

| SMILES | cytotoxicity call |
| --- | --- |
| CCN(CC)CCOc1ccc(Nc2ncc3cc(-c4c(Cl)cccc4Cl)c(=O)n(C)c3n2)cc1 | active |
| C[C@@H]1CN([C@@H](C)CO)C(=O)c2cc(NC(=O)NC3CCCCC3)ccc2O[C@@H](C)CCCCO[C@@H]1CN(C)Cc1ccc(C(F)(F)F)cc1 | inactive |
| C[C@@H]1CN([C@@H](C)CO)C(=O)c2cc(C#CCN(C)C)cnc2O[C@H]1CN(C)Cc1cccc(C(=O)O)c1 | inactive |
| COc1ccc([Si](C)(C)[C@H]2[C@H](CCO)O[C@@]3(C(=O)N(Cc4ccc(N5CCCCC5=O)cc4)c4ccccc43)[C@@H]2C)cc1 | inactive |
| C[C@@H]1CN([C@H](C)CO)C(=O)Cc2cc(NC(=O)C3CCCCC3)ccc2O[C@H]1CN(C)S(C)(=O)=O | inactive |
| C[C@@H]1CN([C@H](C)CO)C(=O)c2cccc(NC(=O)Nc3ccc4c(c3)OCO4)c2O[C@@H]1CN(C)Cc1ccc(C(=O)Nc2ccccc2N)cc1 | inactive |
| N[C@@H](Cn1ccnc1)c1ccccc1 | inactive |
| COc1ccc(NC(=O)N(C)C[C@@H]2Oc3ccc(NS(C)(=O)=O)cc3C(=O)N([C@H](C)CO)C[C@@H]2C)cc1 | inactive |
| COCC(=O)N1CC[C@@H](O)[C@@H]1Cc1cnn(C)c1 | inactive |
| C[C@@H]1CC[C@@]2(OC1)O[C@H]1C[C@H]3[C@H]4C[C@@H](O)[C@H]5C[C@@H](O[C@@H]6O[C@H](CO)[C@H](O[C@@H]7O[C@H](CO)[C@@H](O)[C@H](O[C@@H]8OC[C@@H](O)[C@H](O)[C@H]8O)[C@H]7O[C@@H]7O[C@H](CO)[C@@H](O)[C@H](O)[C@H]7O)[C@H](O)[C@H]6O)CC[C@]5(C)[C@@H]4CC[C@]3(C)[C@H]1[C@@H]2C | active |
| C[C@H](CO)N1C[C@H](C)[C@H](CN(C)S(=O)(=O)c2ccccc2F)Oc2ncc(C#Cc3cccnc3)cc2C1=O | inactive |
| CN1CCN(C(=O)C[C@H]2CC[C@H]3[C@@H](COC[C@@H](O)CN3C(=O)C3CC3)O2)CC1 | inactive |
| NCC[C@H]1CC[C@@H](NC(=O)C2CCCC2)[C@@H](CO)O1 | inactive |
| Cc1ccc(S(=O)(=O)N(C)C[C@@H]2Oc3ccc(NC(=O)CCN4CCOCC4)cc3CC(=O)N([C@H](C)CO)C[C@@H]2C)cc1 | inactive |
| COc1ccccc1CNC(=O)C[C@@H]1C[C@@H]2c3cc(NC(=O)c4ccc5c(c4)OCO5)ccc3O[C@@H]2[C@@H](CO)O1 | inactive |
| CC(C)NC(=O)Nc1ccc2c(c1)CC(=O)N([C@H](C)CO)C[C@H](C)[C@@H](CN(C)Cc1ccc(-c3ccccc3)cc1)O2 | inactive |
| COC(=O)C1=C(C)NC(C)=C(C(=O)NCCCN2CCC(c3ccccc3)(c3ccccc3)CC2)[C@@H]1c1ccc([N+](=O)[O-])cc1 | active |
| Cc1ccc(S(=O)(=O)Nc2ccc3c(c2)CC(=O)N([C@H](C)CO)C[C@H](C)[C@@H](CN(C)S(=O)(=O)c2c(C)noc2C)O3)cc1 | inactive |
| COc1ccc(CN(C)C[C@H]2OCCCC[C@@H](C)Oc3ccc(NC(=O)NC4CCCCC4)cc3C(=O)N([C@H](C)CO)C[C@@H]2C)cc1 | inactive |
| C=C(CO)C(=O)O[C@@H]1[C@H]2C(=C)C(=O)O[C@@H]2[C@H]2O[C@]2(C)CC/C=C(/C(=O)OC)[C@H]1OC(C)=O | active |
